Source: PubChem BioAssay (National Center for Advancing Translational Sciences (NCATS))
Menin MLL FP TR – qHTS Assay for Inhibitors Targeting the Menin-MLL Interaction in MLL Related Leukemias: Competition With Texas Red Labeled MLL-derived Mutant Peptide; O00255; Menin + Texas Red MLL mutant peptide, fluorescence polarization; Potency, µM (series often up to 61.6 µM), inactives show at the highest dose FP activity change, negative = inhibition, actives largely listed as inhibitors; 270,000 compounds, 0.23% hits; active = well fitted inhibition curve with a large enough effect in the polarisation, with a control signal flat, not every such curve was filed as active; inconclusive = small, poorly fitted or top-dose-only effect, or effect the other way, or a change in a side signal; inactive = no such curve, though single readings can be large or run the other way; the % refers to the polarisation; note: potency is the fitted concentration of half-maximal effect; % of control where 0% means no effect
MLL CXXC-DNA inh – qHTS Fluorescence Polarization Assay for Inhibitors of MLL CXXC domain - DNA interaction; MLL-CXXC / FITC-HOXA9 DNA fluorescence polarization; Potency, µM (highest dose often 115 µM), inactives show at the top dose activity change, negative = inhibition, usual class: inhibitors; 290,000 compounds, 0.037% hits; AID 2662, 2010; active = well fitted inhibition curve with a large enough effect in the polarisation, with a control signal flat, not every such curve was filed as active; inconclusive = small, poorly fitted or top-dose-only effect, or effect the other way, or a change in a side signal; inactive = no such curve, though single readings can be large or run the other way; the % refers to the polarisation; note: potency is the fitted concentration of half-maximal effect
Target sequence (Q03164 whole entry, looked up, the tested form may be a part): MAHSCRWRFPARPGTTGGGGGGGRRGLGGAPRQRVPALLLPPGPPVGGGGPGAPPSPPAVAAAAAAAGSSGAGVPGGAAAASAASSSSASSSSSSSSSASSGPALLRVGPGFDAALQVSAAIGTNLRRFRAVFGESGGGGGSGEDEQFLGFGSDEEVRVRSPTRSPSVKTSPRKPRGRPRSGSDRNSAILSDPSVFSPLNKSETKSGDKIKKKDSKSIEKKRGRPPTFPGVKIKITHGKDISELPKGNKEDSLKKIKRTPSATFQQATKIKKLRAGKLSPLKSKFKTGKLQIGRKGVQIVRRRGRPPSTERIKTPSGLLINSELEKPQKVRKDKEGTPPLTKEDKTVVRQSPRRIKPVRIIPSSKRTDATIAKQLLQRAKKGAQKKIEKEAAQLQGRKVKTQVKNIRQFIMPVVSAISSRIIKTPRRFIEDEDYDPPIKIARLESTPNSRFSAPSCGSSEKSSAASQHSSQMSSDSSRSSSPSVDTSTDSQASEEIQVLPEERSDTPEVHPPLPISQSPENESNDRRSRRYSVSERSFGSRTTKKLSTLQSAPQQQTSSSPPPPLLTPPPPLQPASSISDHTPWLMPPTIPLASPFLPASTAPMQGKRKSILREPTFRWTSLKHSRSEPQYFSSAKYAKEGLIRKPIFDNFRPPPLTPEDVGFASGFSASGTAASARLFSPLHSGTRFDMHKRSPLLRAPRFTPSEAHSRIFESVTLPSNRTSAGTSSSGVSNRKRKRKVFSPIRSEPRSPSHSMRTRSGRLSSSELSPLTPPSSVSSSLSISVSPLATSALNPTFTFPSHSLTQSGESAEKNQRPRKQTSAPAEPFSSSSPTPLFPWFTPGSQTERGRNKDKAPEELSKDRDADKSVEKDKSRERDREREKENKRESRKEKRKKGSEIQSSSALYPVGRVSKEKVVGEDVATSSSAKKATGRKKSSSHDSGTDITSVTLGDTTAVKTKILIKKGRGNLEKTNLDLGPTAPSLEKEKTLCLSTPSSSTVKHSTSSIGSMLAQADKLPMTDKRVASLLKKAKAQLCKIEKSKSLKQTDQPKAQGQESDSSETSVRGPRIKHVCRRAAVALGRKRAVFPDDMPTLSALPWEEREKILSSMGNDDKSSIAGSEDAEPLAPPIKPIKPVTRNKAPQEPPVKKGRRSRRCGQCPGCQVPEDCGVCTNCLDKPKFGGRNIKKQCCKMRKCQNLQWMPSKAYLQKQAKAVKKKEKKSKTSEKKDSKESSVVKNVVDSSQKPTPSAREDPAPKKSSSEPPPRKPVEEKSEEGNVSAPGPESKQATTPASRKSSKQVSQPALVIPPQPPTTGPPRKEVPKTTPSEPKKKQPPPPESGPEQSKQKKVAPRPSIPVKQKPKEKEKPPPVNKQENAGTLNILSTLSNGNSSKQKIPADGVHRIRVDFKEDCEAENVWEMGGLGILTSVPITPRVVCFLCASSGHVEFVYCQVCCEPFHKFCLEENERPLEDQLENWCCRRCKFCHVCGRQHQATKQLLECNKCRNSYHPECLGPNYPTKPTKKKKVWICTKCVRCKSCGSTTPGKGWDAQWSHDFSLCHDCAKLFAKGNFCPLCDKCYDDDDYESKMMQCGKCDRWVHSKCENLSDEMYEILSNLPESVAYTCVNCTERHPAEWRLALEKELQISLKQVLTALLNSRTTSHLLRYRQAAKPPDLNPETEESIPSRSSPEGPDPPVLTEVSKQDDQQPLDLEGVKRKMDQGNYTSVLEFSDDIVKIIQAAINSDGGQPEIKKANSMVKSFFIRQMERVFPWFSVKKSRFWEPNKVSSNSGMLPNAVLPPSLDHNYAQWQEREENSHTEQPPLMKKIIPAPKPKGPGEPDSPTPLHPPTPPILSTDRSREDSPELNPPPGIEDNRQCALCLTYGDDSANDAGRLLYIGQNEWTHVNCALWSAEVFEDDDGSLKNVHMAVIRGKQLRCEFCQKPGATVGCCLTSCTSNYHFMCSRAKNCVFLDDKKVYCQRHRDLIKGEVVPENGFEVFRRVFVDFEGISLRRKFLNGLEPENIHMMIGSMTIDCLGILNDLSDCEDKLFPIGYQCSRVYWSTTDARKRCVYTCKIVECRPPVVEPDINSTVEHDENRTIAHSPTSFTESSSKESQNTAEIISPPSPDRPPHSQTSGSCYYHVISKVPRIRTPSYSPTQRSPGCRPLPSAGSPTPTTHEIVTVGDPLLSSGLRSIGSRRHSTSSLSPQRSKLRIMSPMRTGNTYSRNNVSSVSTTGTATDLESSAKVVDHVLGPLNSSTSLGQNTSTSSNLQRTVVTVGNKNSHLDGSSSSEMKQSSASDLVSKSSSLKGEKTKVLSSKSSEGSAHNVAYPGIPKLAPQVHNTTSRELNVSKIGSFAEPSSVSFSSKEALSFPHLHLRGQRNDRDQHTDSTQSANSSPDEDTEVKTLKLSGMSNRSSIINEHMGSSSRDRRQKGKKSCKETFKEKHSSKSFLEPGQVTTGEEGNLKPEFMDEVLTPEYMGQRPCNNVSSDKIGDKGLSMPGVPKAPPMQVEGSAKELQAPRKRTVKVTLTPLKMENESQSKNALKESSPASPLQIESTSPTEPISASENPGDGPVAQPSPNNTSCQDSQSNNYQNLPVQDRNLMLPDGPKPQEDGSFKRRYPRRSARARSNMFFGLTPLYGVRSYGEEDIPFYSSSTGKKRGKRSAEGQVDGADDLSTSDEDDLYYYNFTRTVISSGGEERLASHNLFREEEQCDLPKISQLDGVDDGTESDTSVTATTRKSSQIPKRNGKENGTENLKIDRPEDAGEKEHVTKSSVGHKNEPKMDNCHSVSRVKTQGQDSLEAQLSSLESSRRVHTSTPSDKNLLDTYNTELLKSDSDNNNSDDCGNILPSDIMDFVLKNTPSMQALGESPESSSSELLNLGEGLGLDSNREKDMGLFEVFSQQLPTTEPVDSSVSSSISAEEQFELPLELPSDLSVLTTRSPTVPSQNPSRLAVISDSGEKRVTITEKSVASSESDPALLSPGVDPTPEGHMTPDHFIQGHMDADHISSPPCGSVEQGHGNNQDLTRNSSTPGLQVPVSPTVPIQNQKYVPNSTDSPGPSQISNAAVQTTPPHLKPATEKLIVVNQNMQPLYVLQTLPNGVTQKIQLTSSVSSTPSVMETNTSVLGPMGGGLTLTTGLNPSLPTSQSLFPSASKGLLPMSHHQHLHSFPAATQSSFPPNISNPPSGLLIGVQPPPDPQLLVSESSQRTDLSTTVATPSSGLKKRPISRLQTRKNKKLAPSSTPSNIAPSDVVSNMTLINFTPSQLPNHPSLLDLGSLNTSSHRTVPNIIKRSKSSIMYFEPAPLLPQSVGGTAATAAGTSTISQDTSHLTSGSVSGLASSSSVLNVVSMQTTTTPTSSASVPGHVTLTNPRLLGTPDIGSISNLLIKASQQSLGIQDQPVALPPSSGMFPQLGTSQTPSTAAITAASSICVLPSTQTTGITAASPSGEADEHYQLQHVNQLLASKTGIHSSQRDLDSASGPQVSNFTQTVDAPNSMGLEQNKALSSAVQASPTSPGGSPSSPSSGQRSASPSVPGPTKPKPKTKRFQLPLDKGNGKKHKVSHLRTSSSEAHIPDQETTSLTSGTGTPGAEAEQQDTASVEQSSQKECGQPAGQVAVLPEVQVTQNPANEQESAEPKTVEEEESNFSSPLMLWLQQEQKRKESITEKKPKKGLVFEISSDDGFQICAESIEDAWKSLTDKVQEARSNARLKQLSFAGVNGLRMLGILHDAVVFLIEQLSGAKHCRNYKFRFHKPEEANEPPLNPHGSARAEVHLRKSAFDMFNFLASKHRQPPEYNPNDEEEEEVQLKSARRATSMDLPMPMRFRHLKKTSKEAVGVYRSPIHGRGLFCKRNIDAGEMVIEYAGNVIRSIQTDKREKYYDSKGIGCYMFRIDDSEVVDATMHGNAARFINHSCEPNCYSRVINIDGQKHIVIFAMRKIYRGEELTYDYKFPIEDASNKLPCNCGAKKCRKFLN
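Purified MLL-CXXC (added from a 7 uM solution) was preincubated 5 min at ambient with pinned compounds in 50 mM Tris-HCl pH 7.5, 50 mM NaCl, 1 mM DTT, 0.05% BSA. Fluorescein-labeled HOX-A9 DNA (50 nM solution) followed, 30 min, then polarization read.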
p53 reactivation – qHTS assay for re-activators of p53 using a Luc reporter. H1299 p53-A138V BP100-luciferase reporter, luminescence, 24 h. Potency, µM (top dose mostly 92.2 µM), without a hit: top-dose activity change, positive = activation, hits mostly activators. 320,000 compounds, 0.063% hits; active = well fitted activation curve with a large enough effect; inconclusive = small, poorly fitted or top-dose-only effect; inactive = no such curve, though single readings can be large or run the other way; note: potency is the fitted concentration of half-maximal effect; % of control where 0% means no effect; nearly all actives have a fitted effect of over 45% in size
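p53-null H1299 cells stably carrying temperature-sensitive p53-A138V and a BP100-luciferase reporter were pinned with compounds (4-point, 1:5 series) and held 24 hrs at 37 deg C. Luminescence was read 10 min after detection reagent.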
Menin-MLL FL inh – qHTS Assay for Inhibitors Targeting the Menin-MLL Interaction in MLL Related Leukemias: Competition With Fluorescein Labeled MLL-derived Peptide; Fluorescence polarization, fluorescein-MLL peptide displacement from menin; FP activity change, % at 61.4 µM; 290,000 tested, under 10 active; active = well fitted curve in the direction sought with a large enough effect in the polarisation, not every such curve was filed as active; inconclusive = small, poorly fitted or top-dose-only effect, or effect the other way, or a change in a side signal; inactive = no such curve, though single readings can be large or run the other way; the % refers to the polarisation; note: % of control where 0% means no effect
ClpP mod – qHTS Assay for Activators of ClpP. ATP-dependent Clp protease proteolytic subunit (Bacillus subtilis (strain 168)), P80244. purified B. subtilis ClpP, FRET peptide cleavage, 20 min. Potency, µM (highest dose often 57.5 µM), for inactives: at the top dose activity change, negative = active. 340,000 compounds, 1.9% hits. AID 651965, 2013; active = well fitted falling curve with a large enough effect; inconclusive = small, poorly fitted or top-dose-only effect; inactive = no such curve, though single readings can be large or run the other way; note: potency is the fitted concentration of half-maximal effect; the source files actives as falling curves though it sought activators and does not explain the sign; nearly all actives have a fitted effect of over 65% in size
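FRET quenching reversal measured ClpP activation: 10 microg/mL B. subtilis ClpP at pH 8 with the FRET-FV decapeptide, read at 430 nm after 320 nm excitation. The 20-min minus 0-min signal was scaled between DMSO/no-enzyme wells and ADEP (5.8 microM final).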
Numbers without * were called inactive; ? = inconclusive; nt = not tested or not shown; ! = not confirmed by another sample; [ ] = remark or other dose. The sample as a whole holds a higher share of hits than the screen did.

SMILES | Menin MLL FP TR | MLL CXXC-DNA inh | p53 reactivation | Menin-MLL FL inh | ClpP mod
CN(C)S(=O)(=O)c1cccc(NC(=O)COC(=O)[C@H](Cc2ccccc2)NC(=O)c2ccco2)c1 | nt | nt | 5% | nt | 28µM*
CCCCNc1c(C(=O)OCC)c(C)nc2c1cnn2CC | 40µM*! | 7% | nt | 9 | -1%
COC(=O)c1cc2n3ccccc3c(C)c(-c3ccccc3)c-2c1C(=O)OC | -13% | -22% | -2% | ? | 32µM*
Fc1ccc(NC(=S)Nc2ccc(Br)cc2)cc1 | ? | 3% | ? | 4 | 28µM*
CCCN1CCC(=O)N(C(CSc2ccc(Br)cc2)CC(C)C)CC1 (stereo not given) | ? | nt | nt | 0 | nt
Cc1ccc(S(=O)(=O)CCC(=O)NCCN2C(=O)S/C(=C\c3ccccc3)C2=O)cc1 | -6% | -16% | ? | 6 | 2%
O=C(/C=C/c1ccc(O)c(O)c1)c1ccc(O[C@@H]2O[C@H](CO)[C@@H](O)[C@H](O)[C@H]2O)c(O)c1O | 26% | nt | nt | 6 | nt
O=C(O)CCC(=O)Nc1ccccc1C(=O)NCCc1ccccc1 | 7% | 1% | ? | 1 | 14µM*
O=C(C[N+]1(CCO)CCOCC1)c1cccc2ccccc12 | nt | nt | nt | nt | 0%
C#CCOC(=O)Nc1ccc(=O)n(Cc2c(Cl)cccc2Cl)c1 | nt | 5% | -4% | 0 | 28µM*
O=C(O)c1nn(-c2ccccc2)nc1-c1nn(-c2ccccc2)nc1C(=O)O | 5% | -3% | -6% | 2 | 25µM*
O=C(NCc1ccccc1)c1nn(-c2ccccc2)nc1CO | nt | nt | nt | nt | 32µM*
Cc1ccc(S(=O)(=O)N2CCN(c3nc(-c4cccs4)cc4ccccc34)CC2)cc1 | nt | nt | nt | nt | 4%
COc1ccc(-c2cc3nc4c(c(=O)n3[nH]2)CCC4)cc1 | -10% | 6% | ? | 0 | 22µM*
O=C(COC(=O)c1ccccc1NCCO)Nc1ccc(S(=O)(=O)NC2=NCCCCC2)cc1 | nt | nt | nt | nt | 14µM*
COc1ccc(NC(=O)CN(C)C(=O)c2sc3cc(Cl)ccc3c2Cl)cc1 | nt | nt | -8% | nt | 28µM*
CC(C)N1CC(O)=C(c2nc3ccccc3c(=O)[nH]2)C1=N | nt | -2% | 9% | 0 | 28µM*
CCOc1cc(CNc2cccc3ccccc23)cc(Br)c1OCC(=O)NC(C)(C)C | -3% | 16% | 7% | 1 | 8.9µM*
N#Cc1nc(Cc2ccccc2)oc1N1CCC(Cc2ccccc2)CC1 | -6% | -5% | 0% | 0 | -2%
COc1cc(NC(=O)c2ccc(-c3nc(CSc4ccccc4)c(C)o3)cc2)cc(OC)c1 | nt | nt | nt | nt | 14µM*
CSc1nc(SCC(=O)NC(c2ccccc2)c2ccccc2)c2c3c(sc2n1)CN(C)CC3 | -23% | 14% | 0% | 8 | 28µM*
Cn1c(CNC(=O)CSc2n[nH]c(-c3ccccc3Cl)n2)nc2ccccc21 | nt | nt | nt | nt | 0%
COc1ccc(C(=O)NC(=S)Nc2ccc(N3CCN(C(C)=O)CC3)cc2)cc1[N+](=O)[O-] | nt | -23% | -2% | 3 | -3%
CCCC(=O)Nc1nnc(/C=C/c2ccc(OC)cc2)s1 | -8% | -6% | 4% | -3 | nt
O=C(NNC(=O)c1cc2cc3ccccc3nc2s1)c1ccc(F)cc1 | 3.2µM* | 30% | 4% | 2 | ?
SMILES | Menin MLL FP TR | MLL CXXC-DNA inh | p53 reactivation | Menin-MLL FL inh | ClpP mod
COC(=O)c1cc(COc2ccc3ccc(=O)oc3c2)c(C)o1 | 5% | 7% | 1% | 1 | 14µM*
CCOC(=O)CCCNC(=O)N1CCc2nc(-c3ccccc3)c3c(c2C1)CO[C@@H](C)C3 | -10%[11.7 µM] | nt | nt | -3[11.7 µM] | nt
NCCCCCc1cnc[nH]1 | 8% | nt | nt | -4 | nt
c1ccc(OCCOCCSc2ncccn2)cc1 | 1% | 20% | 11% | 1 | 20µM*
CN(C1CCCCC1)S(=O)(=O)c1ccc(NC(=O)C2CCCCC2C(=O)O)cc1 (stereo not given) | -5% | 6% | 1% | 4 | 32µM*
CC1(C)Cc2ccccc2C(NNC(=O)c2cccnc2)=N1 | 3% | -11% | 4% | 2 | 18µM*
Cc1ccc(Cl)cc1N1CCN(S(=O)(=O)c2ccc(-c3cnc(C4CC4)o3)cc2)CC1 | nt | nt | nt | nt | 4%
COc1cccc2c1Oc1ncccc1N(c1ccc(C(=O)NCc3ccccc3Cl)s1)C2 | nt | nt | nt | nt | 14µM*
N=c1c(C(=O)NCc2ccco2)cc2c(=O)n3ccccc3nc2n1Cc1ccccc1 | -25% | 0% | -2% | 12 | 18µM*
O=C(Cc1ccccc1)NCCCNC(=O)Cc1ccccc1 | nt | nt | nt | nt | 28µM*
CC1(C)O[C@@H]2C[C@H]3[C@@H]4CCC5=CC(=O)C=C[C@]5(C)[C@H]4C(O)C[C@]3(C)[C@]2(C(=O)CO)O1 (stereo not given in full) | 4% | 11% | nt | -2 | nt
COC(=O)c1[nH]c2cc(OC)ccc2c1NC(=O)CCN1CCN(c2cccc(C)c2C)CC1 | 2% | -2% | 4% | -1 | 25µM*
CC1(C)Oc2cc(N)c([N+](=O)[O-])cc2O1 | -20% | 0% | 1% | 0 | 32µM*
CCNc1ccc(/C=C/c2ccnc3ccccc23)cc1 | nt | nt | nt | nt | 1%
N#Cc1nc(Cc2ccccc2)oc1N1CCC(C(N)=O)CC1 | 8% | 8% | 2% | 4 | 13µM*
CCOC(=O)c1[nH]c2ccc(OC)cc2c1NC(=S)N1CCN(c2ccccc2)CC1 | ? | 3% | 10% | -2 | 0%
Cc1cccc(N/C=C/C(=O)c2ccc(Cl)cc2)c1 | ? | 29% | ? | 0 | -2%
CCCCCC(=O)Nc1c(-c2ccc(OC)cc2)c(=O)c2ccccc2n1C | nt | -7% | 5% | 1 | 25µM*
COC(=O)CCC(=O)Nc1ccc(Cl)c(Cl)c1 | 4% | -6% | 4% | 3 | -3%
COC(=O)c1ccccc1NC(=O)NCc1cccnc1 | 13% | 0% | -3% | -3 | 28µM*
CCCN1CNc2c(c(=O)[nH]c(=S)n2CCc2cccc(OC)c2OC)C1 | nt | nt | nt | nt | 2%
Cc1cccc(C(=O)Nc2ccccc2OCc2cc(=O)n3cc(C)ccc3n2)c1 | nt | nt | nt | nt | -3%
CNc1ccccc1C(=O)OCC(=O)Nc1ccc2c(c1)OCO2 | nt | nt | ? | nt | 28µM*
CC(=O)c1cccc(NC(=O)COc2ccccc2C(=O)Nc2ccccc2)c1 | nt | nt | nt | nt | -4%
